Our source for the Potency, viability (% of control) and viability, % of control values is PubChem BioAssay (NCATS).

Records with an inconclusive call do not appear. Unmarked numbers belong to inactive results. Calls of active or inactive are those of the source. Calls come from the whole dose curve; as a rule, active = well fitted cell-killing curve with a large enough effect; inconclusive = small, poorly fitted or top-dose-only effect, or effect the other way; inactive = no such curve, though single readings can be large or run the other way.

The nature of assay [1]: Viability qHTS for spleen associated tyrosine kinase inhibitor (SYKi) naive MV4-11 cells (AID 1963823). Note: nearly all actives have a fitted effect of over 40% in size. In short, it runs like this:
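CellTiter-Glo luminescence, 10 min room-temperature incubation, gave viability. Cells: naive MV4-11 (500/well), treated 72 hr at 37 C, 5% CO2.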
On the technique in general: In qHTS, concentration-response curves come from the screen itself.

Assay [2] can be described thus: Viability qHTS for spleen associated tyrosine kinase inhibitor (SYKi) drug resistant MV4-11 cells (AID 1963824). Note: nearly all actives have a fitted effect of over 35% in size. A digest of the protocol: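 CellTiter-Glo luminescence, read 10 min after reagent addition, reports viability after a 72 hr compound exposure. Cells are an MV4-11 line made resistant to SYK inhibition, seeded at 500 per well onto compound-containing plates.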
Potency is the fitted concentration of half-maximal effect.

In the case of `N#Cc1ccc2[nH]cc(CCCCN3CCN(c4ccc5oc(C(N)=O)cc5c4)CC3)c2c1`, the Potency was 11.6 µM (active) in assay [1] and 18.4 µM (active) in assay [2].
In the same order, the values of `O=C(Nc1ccc(CN2CCOCC2)cc1)c1ccc(-c2cccc(Cl)c2)o1` are 8.2 µM (active) and 9.2 µM (active).
On to `Cc1ccc(S(=O)(=O)c2ccc([N+](=O)[O-])o2)cc1`, for which the Potency in assay [1] is 0.461 µM (active); in assay [2], 0.411 µM (active).
Take `C=C1C(=O)O[C@@H]2C[C@@H](C)[C@]34C[C@]5(C(=O)O[C@H]6CC(C)=C([C@H](C)CCCO)[C@H](OC(=O)C(C)CC)[C@H]65)[C@@H](C(C)=C3C[C@@H]12)[C@H]4OC(C)=O` (stereo partly specified): the Potency in assay [1] was 3.06 µM (active); in assay [2], 2.43 µM (active).
In the case of `CC(C)C1NC(=O)C2CCCN2C1=O` (stereo unspecified), the Potency result in assay [1] and in assay [2] was “inactive” throughout.
`COc1ccc(/C=C/C(=O)O[C@H]2[C@@H]3C=CO[C@@H](O[C@@H]4O[C@H](CO)[C@@H](O)[C@H](O)[C@H]4O)[C@@H]3[C@@]3(CO)O[C@@H]23)cc1O`: the Potency result in assay [1] and in assay [2] was “inactive” throughout.
With `C[C@@H]1O[C@@H](OC[C@H]2O[C@@H](OCc3ccccc3)[C@H](O)[C@@H](O)[C@@H]2O)[C@H](O)[C@H](O)[C@H]1O`, the Potency result in assay [1] and in assay [2] was “inactive” in each case.
On to `CCCCc1nc(Cl)c(CO)n1Cc1ccc(-c2ccccc2-c2nnn[nH]2)cc1`, for which the Potency result in assay [1] and in assay [2] was “inactive” each time.
Regarding `CC(C)CC(=O)NCCn1cc(C(=O)O)c(=O)cc1C(O)c1ccccc1` (stereo unspecified), the Potency entry in assay [1] and in assay [2] was “inactive” each time.
As for `O=C(OC1C=C(CO)C2C(OC3OC(CO)C(O)C(O)C3O)OC=CC12O)c1ccc(O)cc1` (stereo unspecified), the Potency entry in assay [1] and in assay [2] was “inactive” throughout.
As to `CC(C)(C(=O)NCC(F)(F)C(F)(F)F)C(=O)NC1C(=O)Nc2ccccc2-c2ccccc21` (stereo unspecified), the Potency in assay [1] is 14.6 µM (active); in assay [2] it was 13 µM (active).
For `O=C1NC(Cc2ccc(O)cc2)C(=O)N2CCCC12` (stereo unspecified), the Potency result in assay [1] and in assay [2] was “inactive” in each case.
`O=S(=O)(Nc1ccccn1)c1ccc(N=Cc2c(O)[nH]c3ccc4ncsc4c23)cc1`: the Potency in assay [1] is 0.0944 µM (active); in assay [2], 0.299 µM (active).
In the same order, the values of `CC(=O)O[C@H]1[C@H](C)[C@@H](O)[C@H]2[C@@H]1C=C(C(=O)O)[C@H]1C[C@@H]3[C@H]([C@H]21)[C@H]1C(=O)O[C@@H]2CC[C@@]3(C)O[C@]1(O)[C@@H]2C` are “inactive” and “inactive”.
Turning to `CCCCCCCCCCCCC/C=C/[C@@H](O)[C@H](CO)N(C)C`, in assay [1], the viability (% of control) was 70.8% [at 4.97 µM]. Also, the viability, % of control in assay [2] was 82.6% [at 4.97 µM].
With `C[C@@H]1O[C@@H](O[C@H]2[C@@H]3C=CO[C@@H](O[C@@H]4O[C@H](CO)[C@@H](O)[C@H](O)[C@H]4O)[C@@H]3[C@@]3(CO)O[C@@H]23)[C@H](O)[C@H](OC(=O)/C=C/c2ccc(O)cc2)[C@H]1OC(=O)/C=C/c1ccc(O)cc1`, the Potency result in assay [1] and in assay [2] was “inactive” in each case.
`C=C1CCC[C@]2(C)CC[C@@](O)(C(=C)C(=O)O)C[C@@H]12`: the Potency entry in assay [1] and in assay [2] was “inactive” in each case.
`CC(NC(=O)CC(=O)O)c1nc2ccccc2c(=O)[nH]1` (stereo unspecified): the Potency entry in assay [1] and in assay [2] was “inactive” in each case.
As to `Cc1c(C(=O)O)c(O)cc2c1C(=O)c1c(O)c([C@@H]3O[C@H](CO)[C@@H](O)[C@H](O)[C@H]3O)c(O)c(O)c1C2=O`, the Potency result in assay [1] and in assay [2] was “inactive” throughout.
With `COc1ccc(C(=O)O[C@H]2C=COC=C3C=C4C(=O)N(C)C(=S)C(=O)N4[C@@H]32)cc1Oc1cc(C=O)ccc1O`, the Potency in assay [1] was 2.82 µM (active); in assay [2], 2.24 µM (active).
For `CC(C)CC(c1c(O)c(C=O)c(O)c(C=O)c1O)C1CCC(C)(O)C2CC(C(C)(C)O)CCC12C` (stereo unspecified), the Potency entry in assay [1] and in assay [2] was “inactive” each time.
For the compound `CC(C)(O)C1CC=C(C(=O)OCC2OC(Oc3c(O)cc(C(=O)O)cc3O)C(O)C(O)C2O)CC1` (stereo unspecified), the Potency entry in assay [1] and in assay [2] was “inactive” in each case.
For `COc1cc(C(O)C2COC(c3ccc(OC4OC(CO)C(O)C(O)C4O)c(OC)c3)C2CO)ccc1O` (stereo unspecified), in assay [1], the Potency was 4.47 µM (active). Moreover, the Potency entry in assay [2] is “inactive”.
For `C=C1C(O)CC2C(C(=O)O)=COC(OC3OC(CO)C(O)C(O)C3OC(=O)/C=C\c3ccc(O)cc3)C12` (stereo unspecified) the same measures were “inactive” and “inactive”.
With `CCN(CCN(C)C)C(=O)CNCc1cc(C(N)=O)ccn1`, the Potency entry in assay [1] and in assay [2] was “inactive” each time.
With `CC(C)c1ccc2c(c1)C(O)CC1C(C)(C(=O)O)CCCC21C` (stereo unspecified), the Potency result in assay [1] and in assay [2] was “inactive” in each case.
As for `CC1CCC2(C(=O)OC3OC(CO)C(O)C(O)C3O)CCC3(C(=O)O)C(=CCC4C5(C)CCC(OC6OC(C)C(O)C(O)C6O)C(C)(C)C5CCC43C)C2C1C` (stereo unspecified), the Potency entry in assay [1] and in assay [2] was “inactive” in each case.
Turning to `CC(=O)O[C@@H]1[C@H](O[C@@H]2OC[C@](O)(CO)[C@H]2O)[C@@H](O[C@@H]2O[C@@H](C)[C@H](O)[C@@H](O[C@@H]3O[C@H](CO)[C@@H](O)[C@H](O)[C@H]3O)[C@H]2O)[C@H](OC(=O)[C@]23CCC(C)(C)C[C@H]2C2=CCC4[C@@]5(C)C[C@H](O)[C@H](O[C@@H]6O[C@H](C(=O)O)[C@@H](O)[C@H](O)[C@H]6O)[C@@](C)(C(=O)O)C5CC[C@@]4(C)[C@]2(C)CC3)O[C@@H]1C` (stereo partly specified), the viability (% of control) in assay [1] was 95.7% [at 9.25 µM]. In assay [2], the viability, % of control was 95.1% [at 9.25 µM].
